According to the supplement of paper PMC6555819:

Legend:
Experiment in all cases: PBM binding z-score (relative to random genomic background probes); higher = stronger binding; sequences stand for … in GC…GCGATTGACAGCGTAGAATGAAGG
[1] = test system: FXR:RXRa (NR concentration 270 nM, RXRa partner concentration 90 nM)
In short: (§1)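 Regression normalization was applied to scanned fluorescence from custom Agilent 4×180K protein-binding microarrays. Before scanning, arrays were incubated 1 h with ligand-free nuclear receptor dimers, and binding was detected with antibodies against each partner (one per run). Binding z-scores use the random background probes as reference.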

[2] = test system: LXRa:RXRa (NR concentration 270 nM, RXRa partner concentration 90 nM)
In short: as §1

[3] = test system: LXRa homodimer (NR concentration 270 nM)
In short: as §1

[4] = test system: LXRb:RXRa (NR concentration 270 nM, RXRa partner concentration 90 nM)
In short: as §1

[5] = test system: LXRb homodimer (NR concentration 270 nM)
In short: as §1

[6] = test system: PPARa:RXRa (NR concentration 270 nM, RXRa partner concentration 90 nM)
In short: as §1

[7] = test system: PPARg:RXRa (NR concentration 180 nM, RXRa partner concentration 90 nM)
In short: as §1

[8] = test system: PPARg:RXRa 270nM:90nM, anti-RXR (NR concentration 270 nM, RXRa partner concentration 90 nM)
In short: as §1

[9] = test system: PPARg:RXRa 30nM:10nM, anti-RXR (NR concentration 30 nM, RXRa partner concentration 10 nM)
In short: as §1

[10] = test system: PPARg:RXRa 90nM:30nM, anti-RXR (NR concentration 90 nM, RXRa partner concentration 30 nM)
In short: as §1

[11] = test system: PPARg:RXRa DBDmut IVT, anti-RXR (DBD mutation: RXRa K156A/R161A, NR concentration 270 nM, RXRa partner concentration 90 nM)
In short: as §1

[12] = test system: PPARg:RXRa IVT, anti-PPARg (NR concentration 270 nM, RXRa partner concentration 90 nM)
In short: as §1

[13] = test system: PPARg DBDmut:RXRa IVT, anti-PPARg (DBD mutation: PPARg1 K132A/R137A, NR concentration 270 nM, RXRa partner concentration 90 nM)
In short: as §1

[14] = test system: PPARg DBDmut IVT, anti-PPARg (DBD mutation: PPARg1 K132A/R137A, NR concentration 270 nM)
In short: as §1

[15] = test system: PPARg homodimer (NR concentration 180 nM)
In short: as §1

[16] = test system: PXR:RXRa (NR concentration 270 nM, RXRa partner concentration 90 nM)
In short: as §1

[17] = test system: PXR homodimer (NR concentration 270 nM)
In short: as §1

[18] = test system: RARa:RXR (NR concentration 270 nM, RXRa partner concentration 90 nM)
In short: as §1

[19] = test system: RARa homodimer (NR concentration 270 nM)
In short: as §1

[20] = test system: RARb:RXRa (NR concentration 270 nM, RXRa partner concentration 90 nM)
In short: as §1

| Sequence | PBM binding z-score [1] | PBM binding z-score [2] | PBM binding z-score [3] | PBM binding z-score [4] | PBM binding z-score [5] | PBM binding z-score [6] | PBM binding z-score [7] | PBM binding z-score [8] | PBM binding z-score [9] | PBM binding z-score [10] | PBM binding z-score [11] | PBM binding z-score [12] | PBM binding z-score [13] | PBM binding z-score [14] | PBM binding z-score [15] | PBM binding z-score [16] | PBM binding z-score [17] | PBM binding z-score [18] | PBM binding z-score [19] | PBM binding z-score [20] |
| --- | --- | --- | --- | --- | --- | --- | --- | --- | --- | --- | --- | --- | --- | --- | --- | --- | --- | --- | --- | --- |
| AGAATGAGGTGAAGATCAGGGAAACAGAATACAT | 0.903 | 0.457 | -0.113 | 0.85 | -0.114 | 2.91 | 2.33 | 2.21 | 0.859 | 1.5 | 4.13 | 4.03 | 1.46 | 0.73 | 0.633 | 0.242 | 0.183 | 0.786 | 0.494 | 1.32 |
| GGAACGAGTGCAAGTTGATAGCAGAGTTTGATGG | -0.219 | -0.282 | -0.428 | -0.496 | -0.508 | -0.279 | 0.107 | -0.41 | -0.349 | -0.508 | -0.142 | -0.639 | 0.145 | -0.69 | -0.875 | 0.885 | 1.16 | -0.297 | -1.23 | 0.365 |
| AGAACGAGGGCAATGAGTTGCTAGCACGGGTGGC | 0.0307 | -0.027 | -0.614 | -0.476 | -0.767 | 1.23 | 1.05 | 0.875 | -0.288 | 0.214 | 3.04 | 2.38 | 0.736 | -0.0393 | -0.0603 | 0.451 | 0.523 | 0.256 | -0.567 | 1.98 |
| CCTACTGGGCCACGAAAGGTCGTTGATTCAGTGA | 0.933 | 1.81 | 0.373 | 1.5 | -0.704 | 2.67 | 2.53 | 2.93 | 0.0833 | 1.96 | 5.8 | 5.18 | -0.547 | -0.744 | 1.16 | 2.77 | 0.256 | 2.19 | -0.764 | 1.84 |
| ATCTCTAGGTAAAGCTCAGTGAAAGATCGATAGA | 0.281 | 0.0459 | -0.107 | -0.256 | 0.358 | 0.297 | 0.103 | 0.333 | 0.3 | 0.095 | 2.67 | 1.38 | 0.778 | 0.893 | 0.544 | -0.131 | 0.14 | 0.258 | 0.432 | 0.0103 |
| ATCTCCAGGTAAGACTCAGTTCAGTGAAGAACGC | 0.579 | 0.595 | 0.65 | 0.641 | 0.696 | 0.265 | 0.0991 | 0.41 | 0.426 | 0.596 | 0.285 | 0.513 | 0.311 | 1.43 | 1.51 | 1.38 | 1.36 | 0.454 | 0.892 | 0.446 |
| AAACCAAGGTGATCGTGAGGTCGTTGATACTAAC | 1.87 | 1.29 | 0.284 | 1.13 | -0.456 | 1.54 | 0.386 | 0.544 | -0.322 | 0.389 | 0.846 | 1.19 | 0.252 | 0.247 | 0.649 | 3.05 | 1.5 | 2.16 | -0.27 | 1.24 |
| AGAAGGAGGGCAATGAGTTGATAGCACGGGTGGC | 0.307 | 0.255 | 0.19 | 0.452 | 0.521 | 1.2 | 1.33 | 0.786 | -0.173 | 0.451 | 3.57 | 2.64 | 0.99 | -0.352 | 0.922 | 1.39 | 4.17 | 0.2 | 0.815 | 1.92 |
| CCGACTGGGGCATAAGGTTACCACAAGCCAGCCC | 0.502 | 1.28 | -0.388 | 0.812 | -0.551 | 2.07 | 2.44 | 3.27 | 0.735 | 2.92 | 2.87 | 3.09 | -1.04 | -1.03 | 0.364 | 0.223 | -0.315 | 1.25 | -0.43 | 1.73 |
| AGTCAAAGTTCAGGACCAGGTAACGTAAAGCACG | 4.33 | 3.63 | 1.19 | 1.72 | 0.134 | 3.32 | 4.94 | 4.9 | 2.16 | 4.19 | -0.279 | 1.91 | 0.221 | 0.246 | 1.9 | 2.47 | 1.19 | 2.67 | 0.885 | 4.37 |
| ATCTCTAGGTAAAGATAGTTCCGTGAATGCAAAT | 0.0722 | -0.0482 | 0.14 | -0.171 | 0.352 | 0.22 | 0.326 | 0.273 | 0.172 | 0.366 | 1.2 | 1.52 | 1.55 | 0.949 | 0.486 | -0.0332 | 0.339 | 0.23 | 0.96 | -0.0284 |
| TCTGCTAGGCCAACGATGGTCAGCTAATCTGCTA | -1.19 | -0.741 | -1.19 | -1.05 | -1.1 | -0.375 | -0.327 | 0.663 | 1.12 | 0.978 | 1.09 | 0.619 | -0.0832 | -1.02 | -1.45 | -0.538 | -1.31 | -0.793 | -1.04 | 0.786 |
| AGAACGAGGGCACACTGAGTTGATAGCAGAGTAG | 0.801 | 0.517 | -0.135 | 0.356 | -0.454 | 2.02 | 1.96 | 1.64 | 0.493 | 1.01 | 3.87 | 3.8 | 0.337 | 0.314 | 0.871 | 1.29 | 0.305 | 0.924 | 0.142 | 2.16 |
| TCTTGTAGATCAGCAGGCTAAGAAAGCTGGCCAA | -0.304 | -0.495 | -0.573 | -0.216 | -0.933 | 0.0616 | -0.735 | 0.857 | 2.22 | 1.47 | 1.35 | 0.0627 | -0.91 | -0.15 | -1.56 | -0.333 | -0.655 | -0.459 | -0.665 | -0.469 |
